Test results: PubChem BioAssay (NCI)
Where “and” joins values, the source holds several entries; their conditions need not be identical. Equal entries are not always repeated. This is part of a sample that, as a whole, favours compounds with a hit. Of some 83,000 tested, about 20% had one in any assay.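 A percent growth of 40 corresponds to 60% growth inhibition; 0 means no net growth; -100 means all cells died. Active threshold: below 10.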 Calls of active or inactive are those of the source.

How the values were obtained:
Experiment in all cases: NCI-60 one-dose screen, 48 h (100 = growth as untreated, 0 = no growth, -100 = all killed)
T-47D breast = details: 10 µM unless noted
BT-549 breast = details: 10 µM unless noted
SW-620 colon = test system: SW-620 colon
MCF7 breast = test system: MCF7 breast
HCT-116 colon = test system: HCT-116 colon
HCC-2998 colon = test system: HCC-2998 colon
KM12 colon = test system: KM12 colon
MDA-MB-435 melanoma = details: 10 µM unless noted

Measured: growth

Cc1onc(-c2c(F)cccc2Cl)c1-c1ncc(-c2ccc(Cl)cc2)o1
inactive: T-47D breast 73.9% and 35.8% | BT-549 breast 73.8% and 40.7% | SW-620 colon; 10 µM unless noted 37.3% and 29.4% | MCF7 breast; 10 µM unless noted 61.9% and 20.5% | HCT-116 colon; 10 µM unless noted 27.1% and 16.6% | HCC-2998 colon; 10 µM unless noted 61.2% and 56.8% | KM12 colon; 10 µM unless noted 43.4% and 34.7%

Cc1cc(=NO)cc(C)n1O
inactive: T-47D breast 94.4% | BT-549 breast 82.8% | SW-620 colon; 10 µM unless noted 100% | MCF7 breast; 10 µM unless noted 87.6% | HCT-116 colon; 10 µM unless noted 97.3% | HCC-2998 colon; 10 µM unless noted 120% | KM12 colon; 10 µM unless noted 110%

Nc1c(Cl)cc2c(c1Br)C(=O)c1ccccc1C2=O
inactive: T-47D breast 76% | BT-549 breast 114% | SW-620 colon; 10 µM unless noted 99.6% | MCF7 breast; 10 µM unless noted 99.8% | HCT-116 colon; 10 µM unless noted 96.7% | HCC-2998 colon; 10 µM unless noted 101% | KM12 colon; 10 µM unless noted 106%

CC(=O)c1cc2ccccc2o1
inactive: T-47D breast 100% | BT-549 breast 97.2% | SW-620 colon; 10 µM unless noted 112% | MCF7 breast; 10 µM unless noted 95.6% | HCT-116 colon; 10 µM unless noted 100% | HCC-2998 colon; 10 µM unless noted 109% | KM12 colon; 10 µM unless noted 109%

COc1cc(NCCCCCNC(C)C)c2ncccc2c1
inactive: T-47D breast 82.3% | BT-549 breast 89.1% | SW-620 colon; 10 µM unless noted 87.2% and 106% | MCF7 breast; 10 µM unless noted 85.3% and 86.4% | HCT-116 colon; 10 µM unless noted 96.9% and 90.3% | HCC-2998 colon; 10 µM unless noted 102% and 90.2% | KM12 colon; 10 µM unless noted 91.4%

CC(C)(C)OC(=O)NCCc1ccc(N)cc1
inactive: T-47D breast 94.8% | BT-549 breast 98.1% | SW-620 colon; 10 µM unless noted 97.6% | MCF7 breast; 10 µM unless noted 99.2% | HCT-116 colon; 10 µM unless noted 112% | HCC-2998 colon; 10 µM unless noted 107% | KM12 colon; 10 µM unless noted 107%

O=C(O)c1c2c(nc3ccccc13)Cc1ccccc1-2
inactive: T-47D breast 97.3% and 98.5% | BT-549 breast 103% and 88.1% | SW-620 colon; 10 µM unless noted 99.3% and 90.1% | MCF7 breast; 10 µM unless noted 97.3% and 92% | HCT-116 colon; 10 µM unless noted 95.6% and 104% | HCC-2998 colon; 10 µM unless noted 98.3% and 99.9% | KM12 colon; 10 µM unless noted 97.8% and 98.9%

Cc1nc2c(=O)[nH]c(=S)[nH]c2[nH]c1=O
inactive: T-47D breast 112% and 102% | BT-549 breast 118% and 105% | SW-620 colon; 10 µM unless noted 105% and 101% | MCF7 breast; 10 µM unless noted 101% and 99.9% | HCT-116 colon; 10 µM unless noted 108% and 105% | HCC-2998 colon; 10 µM unless noted 102% and 106% | KM12 colon; 10 µM unless noted 109%

CN1C2C=CC(=O)C1C1C(=O)N(c3ccccc3)C(=O)C12 (centres undefined)
inactive: T-47D breast 68.5% | BT-549 breast 52.9% | SW-620 colon; 10 µM unless noted 37.3% | MCF7 breast; 10 µM unless noted 44.5% | HCT-116 colon; 10 µM unless noted 35.9% | HCC-2998 colon; 10 µM unless noted 113% | KM12 colon; 10 µM unless noted 56.3%

CCOCCC(=O)O
inactive: T-47D breast 94.1% | BT-549 breast 107% | SW-620 colon; 10 µM unless noted 101% | MCF7 breast; 10 µM unless noted 104% | HCT-116 colon; 10 µM unless noted 97.3% | HCC-2998 colon; 10 µM unless noted 123% | KM12 colon; 10 µM unless noted 117%

COc1ccc2oc3c(ccc[n+]3C)c(=O)c2c1
inactive: T-47D breast 85.9% | BT-549 breast 103% | SW-620 colon; 10 µM unless noted 105% | MCF7 breast; 10 µM unless noted 100% | HCT-116 colon; 10 µM unless noted 101% | HCC-2998 colon; 10 µM unless noted 117% | KM12 colon; 10 µM unless noted 108%

CC(C)(C)C1CCC(=NO)CC1 (centres undefined)
inactive: T-47D breast 96.6% | MDA-MB-435 melanoma 99.8% | MCF7 breast; 10 µM unless noted 83.9% | HCT-116 colon; 10 µM unless noted 96.8% | HCC-2998 colon; 10 µM unless noted 107% | KM12 colon; 10 µM unless noted 103%

COc1ccc(-n2[nH]c3c(cnc4ccccc43)c2=O)cc1
inactive: T-47D breast 88.3% | SW-620 colon; 10 µM unless noted 106% and 103% | MCF7 breast; 10 µM unless noted 98.8% and 93.1% | HCT-116 colon; 10 µM unless noted 90.5% and 95.1% | HCC-2998 colon; 10 µM unless noted 69.2% and 107% | KM12 colon; 10 µM unless noted 99.1% and 97.7%

CC(C)(C(=O)c1cccnc1)c1cccnc1
inactive: T-47D breast 96.2% and 111% | SW-620 colon; 10 µM unless noted 105% and 106% | MCF7 breast; 10 µM unless noted 102% and 93.8% | HCT-116 colon; 10 µM unless noted 108% and 111% | HCC-2998 colon; 10 µM unless noted 102% | KM12 colon; 10 µM unless noted 101% and 113%

CC(CN(C)C)CN1c2ccccc2Sc2ccccc21 (centres undefined)
inactive: T-47D breast 79.4% and 88.3% | MDA-MB-435 melanoma 76.3% and 85% and 75.7% | SW-620 colon; 10 µM unless noted 86.9% and 83.8% and 88.8% | MCF7 breast; 10 µM unless noted 88.2% and 94.2% and 82.2% | HCT-116 colon; 10 µM unless noted 59.3% and 63.9% and 94.9% | HCC-2998 colon; 10 µM unless noted 78.4% and 97.8% and 83.4% | KM12 colon; 10 µM unless noted 95.4% and 104% and 89.5%

COc1ccc(C(=O)C(O)c2ccc(OC)cc2)cc1 (centres undefined)
inactive: T-47D breast 103% and 92.8% | MDA-MB-435 melanoma 117% and 111% | SW-620 colon; 10 µM unless noted 105% and 107% | MCF7 breast; 10 µM unless noted 96.7% and 98.1% | HCT-116 colon; 10 µM unless noted 102% and 93% | HCC-2998 colon; 10 µM unless noted 111% and 108% | KM12 colon; 10 µM unless noted 110% and 99.8%

CC(=O)C[n+]1ccccc1Sc1ccc(Cl)cc1
inactive: T-47D breast 84.8% | MDA-MB-435 melanoma 78% | SW-620 colon; 10 µM unless noted 91.6% | MCF7 breast; 10 µM unless noted 65% | HCT-116 colon; 10 µM unless noted 81.5% | HCC-2998 colon; 10 µM unless noted 128% | KM12 colon; 10 µM unless noted 79.2%

S=c1nc[nH]c2nc[nH]c12
inactive: T-47D breast 18.6% | SW-620 colon; 10 µM 34.6% | SW-620 colon; 50 µM 21.5% | MCF7 breast; 10 µM 10.7% | HCT-116 colon; 10 µM 19.2% | HCT-116 colon; 50 µM 28.3% | HCC-2998 colon; 10 µM 23.2% | HCC-2998 colon; 50 µM 31% | KM12 colon; 10 µM 35.4% | KM12 colon; 50 µM 14.9%
active: MCF7 breast; 50 µM 6.35% | MCF7 breast; 750 µM 4.16% and -35.5%

CCOC(=O)C(N)Cc1cc(I)c(O)c(I)c1 (centres undefined)
inactive: T-47D breast 105% and 111% | MDA-MB-435 melanoma 105% and 114% | SW-620 colon; 10 µM unless noted 104% | MCF7 breast; 10 µM unless noted 107% and 103% | HCT-116 colon; 10 µM unless noted 110% and 95.3% | HCC-2998 colon; 10 µM unless noted 104% and 96.6% | KM12 colon; 10 µM unless noted 107%

O=C(O)c1cc(=O)[nH]c(=O)[nH]1
inactive: T-47D breast 101% and 105% | MDA-MB-435 melanoma 96.7% and 113% | MCF7 breast; 10 µM unless noted 98.7% | HCT-116 colon; 10 µM unless noted 107% | HCC-2998 colon; 10 µM unless noted 99.3% | KM12 colon; 10 µM unless noted 106% and 99.6%

COc1ccc(S(=O)(=O)c2ccc(F)cc2)cc1
inactive: T-47D breast 99% | MDA-MB-435 melanoma 122% | SW-620 colon; 10 µM unless noted 103% | MCF7 breast; 10 µM unless noted 101% | HCT-116 colon; 10 µM unless noted 102% | HCC-2998 colon; 10 µM unless noted 111% | KM12 colon; 10 µM unless noted 106%

CCC(C)(O)CCC(C)(O)CC (centres undefined)
inactive: T-47D breast 96% | MDA-MB-435 melanoma 111% | SW-620 colon; 10 µM unless noted 112% | MCF7 breast; 10 µM unless noted 92.4% | HCT-116 colon; 10 µM unless noted 101% | HCC-2998 colon; 10 µM unless noted 87.7% | KM12 colon; 10 µM unless noted 103%

COCCCNC1=C(C#N)C(=O)NC(c2cccs2)S1 (centres undefined)
inactive: T-47D breast 89% | MDA-MB-435 melanoma 95.9% | SW-620 colon; 10 µM unless noted 113% | MCF7 breast; 10 µM unless noted 89.6% | HCT-116 colon; 10 µM unless noted 103% | HCC-2998 colon; 10 µM unless noted 108% | KM12 colon; 10 µM unless noted 108%

O=C1Cc2ccccc2C(=O)N1
active: HCT-116 colon; 10 µM unless noted 6.29%
inactive: T-47D breast 71.1% | MDA-MB-435 melanoma 99.4% | SW-620 colon; 10 µM unless noted 56.6% | MCF7 breast; 10 µM unless noted 56.8% | HCC-2998 colon; 10 µM unless noted 103% | KM12 colon; 10 µM unless noted 102%
